D2 antagonist = D2 dopamine receptor (human) antagonism; P14416; HEK293 TREx D2 cells, calcium flux, dopamine EC80; inhibition, % at 10 µM; 340,000 tested, 2% active; in the data active means inhibition above about 30%; inactive means below that, where a call was filed; further: 0% is about no effect
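Overnight-induced (tetracycline, 30 C) HEK293 T-REx cells carrying force-coupled D2 receive a no-wash calcium dye, then compound, then EC80 dopamine at 180 s; signals are read kinetically throughout.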
D2 ag-1 = D2 dopamine receptor (human) agonism. P14416. HEK293 T-REx D2 cells, calcium flux agonist mode. activation, % at 2 µM. 340,000 tested, 0.53% active. AID 485358;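 active means activation over 3 SD above normal in the single-dose calcium agonist read, cut at about 30% in these data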; further: 0% is about no effect
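HEK293 Trex D2 cells, tetracycline-induced, o/n 30 C 5% CO2; no-wash Ca dye, RT 30–90 min; 10-cycle baseline, 23 nl cpd added, kinetic Ca read 180 s; agonist hits = positive Ca response.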
D2 PAM-1 = D2 dopamine receptor (human) potentiation; P14416; HEK293 T-REx D2, calcium flux, EC20 dopamine potentiation; potentiation, % at 10 µM; 340,000 tested, 0.34% active;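 active means potentiation over 3 SD above the plate norm, cut at about 30% in these data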; further: 0% is about no effect
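Calcium flux readout, no-wash dye, 1 read/s. Inducible HEK293 Trex D2 line, overnight 30 C. Compound alone 180 s (agonist flags), then EC20 dopamine, another 180 s to score potentiation.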
D2 ag-2 = human D2 receptor agonism in beta-arrestin assay; P14416; DiscoveRx PathHunter D2 beta-arrestin, luminescence, 90 min; 100% = 57 uM dopamine signal; activation, % (test concentration not listed); 360,000 tested, 0.084% active; AID 624465; in the data active means activation above about 40%; inconclusive means between about 15% and that limit
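DiscoveRx PathHunter D2 beta-arrestin cells (2,100/well) attached overnight, then compound-stimulated 90 min at 37 C in HBSS/10 mM HEPES/0.1% Tween-20 buffer; beta-galactosidase complementation read by luminescence after 1 h at ambient temperature. Dopamine 57 uM final (EC100) as control.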
D2 PAM-2 = positive allosteric modulators of human D2 dopamine receptor; P14416; DiscoveRx D2 beta-arrestin cells, luminescence, 90 min; 100% = 57 uM dopamine signal; potentiation, % (no concentration beside the values); 360,000 tested, 0.23% active; in the data active means potentiation above about 50%; inconclusive means mostly about 30% to 49%
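PathHunter D2 cells, attached overnight at 37 deg C, received compound in DMSO plus dopamine at EC20 (50 nM final) for 90 min at 37 deg C. Beta-arrestin recruitment was read as luminescence after 1 h with detection reagent at ambient temperature.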
D3 arrestin ag = confirmation of human D3 dopamine receptor agonists, beta-arrestin; AID 720506; 2,300 tested, 4% active; DiscoveRx D3 beta-arrestin cells, luminescence, 90 min; Potency, µM (titrated, usually from 76.9 µM), without a hit: at the top dose activation, most hits filed as activators; shares compounds with D2 ag-1;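 further: potency means the concentration at half of the fitted maximal effect; 100% = dopamine control response; nearly all actives have a fitted effect of over 70% in size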
Target sequence (P35462 whole entry, looked up): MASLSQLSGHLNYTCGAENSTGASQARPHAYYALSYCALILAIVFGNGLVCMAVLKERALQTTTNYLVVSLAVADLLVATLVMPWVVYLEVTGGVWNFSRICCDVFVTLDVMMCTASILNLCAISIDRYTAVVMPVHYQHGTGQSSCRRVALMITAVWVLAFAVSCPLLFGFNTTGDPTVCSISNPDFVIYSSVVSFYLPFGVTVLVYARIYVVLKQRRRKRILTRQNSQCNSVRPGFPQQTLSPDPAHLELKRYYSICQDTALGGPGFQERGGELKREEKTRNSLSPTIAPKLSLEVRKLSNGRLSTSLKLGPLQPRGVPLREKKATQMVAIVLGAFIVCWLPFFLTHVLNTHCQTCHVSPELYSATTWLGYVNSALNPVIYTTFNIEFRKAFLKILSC
D2 ag-3 = D2 receptor agonism, beta-arrestin counterscreen. shares compounds with D2 ag-1. DiscoveRx PathHunter D2 beta-arrestin, luminescence, 90 min; response scale: percent relative to full dopamine signal. Potency, µM (highest dose often 76.9 µM), for the others: top-dose activation, actives largely listed as activators. 2,300 tested, 5.9% active. AID 720507; further: potency means the concentration at half of the fitted maximal effect; % of control where 0% means no effect; nearly all actives have a fitted effect of over 70% in size
* marks the source's active call; other numbers are inactive results; ? = inconclusive; · = no result shown; ! = not confirmed by another sample. This is a sample that favours compounds with a hit; in the whole collection about 2.4% have one here. Unless noted, the call rests on the fitted dose curve; in most records, active means well fitted activation curve with a large enough effect; inconclusive means small, poorly fitted or top-dose-only effect; inactive means flat fitted curve, though single readings scatter.

SMILES	D2 antagonist	D2 ag-1	D2 PAM-1	D2 ag-2	D2 PAM-2	D3 arrestin ag	D2 ag-3
O=C(CC1Sc2ccccc2NC1=O)NNc1cccc(Cl)c1Cl (configuration not stated)	·	·	·	-3	-16	·	·
COc1ccc(NS(=O)(=O)c2ccc(Oc3ncccn3)cc2)cc1	-3	1	46*	1	0	·	·
Cc1ccccc1NC(=O)NCCCN1CCN(c2ccccc2)CC1	79*	77*	-22	?	-21	?	?
CCCCC(O)CN1CCC(c2ccccc2)CC1 (configuration not stated)	48*	52*	-25	-1	-47	-10%	2%
Cc1n[nH]c(C)c1CCC(=O)N/N=C/c1cccs1	5	-1	6	3	-3	3%	1%
CCn1c(CSc2ncccn2)nnc1SCC(=O)N1CCCCC1	-19	2	1	-2	-9	·	·
O=C(Nc1ccccc1SC(=O)c1ccccc1)c1ccccc1	·	·	·	15	-12	·	·
CN(C)c1ccc(S(=O)(=O)N2CCCCC2)cc1NC(=O)C1CSC2(C)CCC(=O)N12 (configuration not stated)	-3	0	4	-1	-4	0%	-2%
COc1ccc(Cn2c(C)nc3c(c2=O)c2nc4ccccc4nc2n3Cc2ccco2)cc1	·	·	·	0	0	·	·
Cc1c(O)c(=O)ccn1C	31*!	57*!	-14	-1	6	0%	-3%
COc1ccc(S(=O)(=O)Nc2cccc3c2O[C@H](CN(C)S(=O)(=O)c2cn(C)cn2)[C@@H](C)CN([C@H](C)CO)C3=O)cc1	·	·	·	-7	-1	·	·
O=C(CCN1CCN(c2ccccc2)CC1)N/N=C/c1ccc(O)c(O)c1O	78*	83*	-24	11	7	?	32µM*
COc1ccc(/C=N/NC(=O)c2nn(-c3ccccc3)c(=O)c3c(N)scc23)cc1	-2	0	-3	7	24	·	·
COC(=O)c1cc(NC(=O)CC2Oc3ccccc3NC2=O)cc(C(=O)OC)c1 (configuration not stated)	2	26	4	-1	2	0%	0%
Cc1cc(-c2ccc(C)c(S(=O)(=O)NCCc3ccccc3)c2)on1	·	0	1	·	·	·	·
Oc1c(CN2CCN(c3ccccn3)CC2)cc(Cl)c2cccnc12	89*	83*	-31	-16	-63	-21%	?
COc1cccc(C2CC(c3cccs3)=NN2S(C)(=O)=O)c1 (configuration not stated)	2	6	2	-5	-2	·	·
O=c1c(CN2CCN(c3ccccn3)CC2)coc2ccccc12	79*	88*	-17	?	19	11%	?
Cc1ccc(NC(=O)CCCc2nc3ccccc3s2)c(O)c1	·	·	·	4	-3	·	·
CCc1ccc(CN2CCN(c3ncccn3)CC2)cc1	95*	77*	-19	75*	?	?	0.56µM*
COc1cc(/C=N/NC(=O)c2ccc(N(C)S(=O)(=O)c3ccccc3)cc2)cc(OC)c1OC	-3	0	-3	2	-4	·	·
CN(C)S(=O)(=O)c1cccc(NC(=O)CO/N=C(\N)c2ccccc2)c1	9	1	-3	-4	-27	·	·
CCN1CCN(C(=O)Nc2cccc(C(F)(F)F)c2)CC1	-4	0	-6	1	-7	·	·
COCCCNC(=O)c1cc2c(=O)oc3ccc(C)cc3c2s1	·	0	14	·	·	·	·
O=C(c1cccn1-c1nnc(N2CCCCC2)s1)N1CCN(c2ccccc2)CC1	·	0	-8	·	·	·	·
SMILES	D2 antagonist	D2 ag-1	D2 PAM-1	D2 ag-2	D2 PAM-2	D3 arrestin ag	D2 ag-3
COC(=O)c1cccc(NC(=O)CN2CCc3ccccc3C2)c1	13	5	6	-1	0	?	14%
O=C(NCCN1CCN(c2ccccc2)CC1)C1CCN(S(=O)(=O)c2cccs2)CC1	·	·	·	?	-6	?	?
O=C(COc1ccccc1)NCCS(=O)(=O)N1CCN(c2ccccc2)CC1	77*	28	5	?	2	18%	?
Cn1cc(C(=O)NCCc2ccccc2)c(=O)c2cc(S(=O)(=O)N3CCCCC3)ccc21	·	0	10	·	·	·	·
O=C(CCC1CCCC1)N1CCC(N2CCN(c3ccccc3)CC2)CC1	77*	53*	-23	0	-22	1%	12%
COc1ccccc1N1CCN(C2CCN(S(=O)(=O)c3ccc(NC(C)=O)cc3)CC2)CC1	32*	49*	-16	?	-16	-13%	20%
COc1ccc(C2CC(c3ccc(Cl)cc3)Nc3nc(NC(=O)c4ccco4)nn32)cc1 (configuration not stated)	-2	0	1	1	2	·	·
NC(=O)c1ccc(SCC(=O)OCC(=O)NC2CCCCCCC2)c([N+](=O)[O-])c1	10	0	4	10	0	14%	0%
COC(=O)c1cc(-c2ccc(Cl)cc2)c2c(=O)[nH]c(=O)n(C)c2n1	·	0	0	·	·	·	·
CCC(=O)c1ccc(OCC(O)CN2CCN(c3ccc(F)cc3)CC2)cc1 (configuration not stated)	31*	7	-6	0	-8	?	18%
OC(COc1ccc2c(c1)OCO2)CN1CCN(c2ccc(F)cc2)CC1 (configuration not stated)	76*	30	-34	1	-6	5%	-1%
CC(C)CSc1nnc2c3ccccc3n(C)c2n1	·	·	2	-9	-11	·	·
Cc1cc2n(n1)CCC(=O)N2Cc1ccc(C(=O)Nc2ccc(Br)c(C)c2)cc1	·	1	-11	·	·	·	·
C=C(C)C(=O)Nc1nnc(-c2ccccc2C)s1	52*	0	10	-1	-23	-5%	-4%
Cn1cc(CC(=O)NCc2ccc(F)cc2)c2ccccc21	-29	0	9	-1	-6	·	·
O=C1OC(N2CCN(c3ccccn3)CC2)c2ccccc21 (configuration not stated)	34*	55*	-23	9	-6	3%	26%
